± gives the uncertainty stated by the source.
Test system: THP-1
Experiment: CD86 surface expression induction over DMSO control (% over DMSO); higher = stronger dendritic cell activation
Details: exposure time: 24 h
Protocol: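 hCLAT-like CD54 and CD86 surface expression on THP1 cells after 24 h exposure at a single concentration (highest non-cytotoxic concentration, or 100-200 µM if not cytotoxic). Flow cytometry (iQue) was run on 5,000 live cells.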

Row | SMILES | CD86 surface expression induction
1 | c1ccc(CCNc2nc(-c3ccccc3)cs2)cc1 [Fanetizole] (200 µM) | -6.54 ± 1.4
2 | CCCOc1ccc2[nH]c(NC(=O)OC)nc2c1 [Oxibendazole] (100 µM) | -3.54 ± 40
3 | CC(=O)Oc1ccc(C(c2ccc(OC(C)=O)cc2)c2ccccn2)cc1 [Bisacodyl] (100 µM) | 26.6 ± 55
4 | Cc1c(C)n(CCN(C)C)c2ccc(C(=O)OCCN(C)C)cc12 [Amindocate] (100 µM) | 1.11 ± 2.2
5 | O=C(O)c1cccnc1Nc1cccc(C(F)(F)F)c1 [Niflumic acid] (100 µM) | -3.19 ± 1.6
6 | O=C(O)CCCCCCCCC(=O)O [Decanedioic acid] (200 µM) | -3.64 ± 3
7 | CCCCCOc1ccccc1/C(=C\SC)n1ccnc1 [Neticonazole] (100 µM) | 38.9 ± 22
8 | COC(=O)CCCCCCCC(=O)OC [Dimethyl nonanedioate] (200 µM) | -0.54 ± 1.9
9 | Cc1cc(C2(c3cc(C)c(O)cc3C)OS(=O)(=O)c3ccccc32)c(C)cc1O [p-Xylenol blue] (200 µM) | 2.3 ± 1.9
10 | CC/C=C\C/C=C\C/C=C\CCCCCCCC(=O)OCC [Ethyl linolenate] (10 µM) | -8.18 ± 6.8
11 | O=CC(=O)c1ccccc1 [Phenyl glyoxal] (100 µM) | 4.41 ± 2
12 | CCCCc1ccc2[nH]c(NC(=O)OC)nc2c1 [Parbendazole*] (200 µM) | 65.8 ± 110
13 | C=CC(=O)OCCOC(=O)CCC(=O)O [4-[2-(Acryloyloxy)ethoxy]-4-oxobutanoic acid] (200 µM) | -12.9 ± 36
14 | O=C1Nc2ccccc2C1(c1ccc(O)cc1)c1ccc(O)cc1 [Oxyphenisatin] (100 µM) | 3.8 ± 8.1
15 | O=C(CCCCCCC(=O)Nc1ccccc1)NO [Vorinostat (SAHA)] (100 µM) | 5.02 ± 4
16 | NC(=O)n1c(O)c(C(=O)c2cccs2)c2cc(Cl)ccc21 [Tenidap*] (200 µM) | 98.4 ± 52
17 | Cc1c(C)n(Cc2ccccc2)c2ccc(C(=O)OCCN(C)C)cc12 [Indocate] (200 µM) | 67.3 ± 61
18 | Nc1cc(-c2ccncc2)c[nH]c1=O [Amrinone] (100 µM) | -0.14 ± 4.2
19 | C/C=C1\C(=O)C[C@H]2[C@@H]3CCC4=CC(=O)CC[C@]4(C)[C@H]3CC[C@]12C [Guggulsterone Z] (100 µM) | -9.87 ± 7.2
20 | Oc1ccc(/C=C/c2cc(O)cc(O)c2)cc1 [Resveratrol] (100 µM) | -3.05 ± 3.9
21 | CO[C@@H]1[C@H](OC(=O)/C=C/C=C/C=C/C=C/C(=O)O)CC[C@]2(CO2)[C@H]1[C@@]1(C)O[C@@H]1CC=C(C)C [Fumagillin] (100 µM) | -0.42 ± 8.1
22 | CCCCCCCCCCCCCC[N+](C)(C)C [Tetradonium bromide] (10 µM) | 53 ± 19
23 | CCCCCCCC(=O)Oc1c(Br)cc(C#N)cc1Br [Bromoxynil octanoate] (100 µM) | -3.51 ± 5
24 | S=C(NC1CCCCC1)NC1CCCCC1 [N,N'-Dicyclohexylthiourea] (10 µM) | -17.9 ± 4.5
25 | Clc1ccc(C(Cn2ccnc2)OCc2c(Cl)cccc2Cl)c(Cl)c1 (stereo not given) [Isoconazole] (100 µM) | 76.1 ± 95
26 | O=C(Oc1ccccc1)c1ccccc1O [Phenyl salicylate] (200 µM) | -3.35 ± 5.3
27 | c1ccc(SCCSc2ccccc2)cc1 [1,2-Bis(phenylthio)ethane] (100 µM) | -2.45 ± 2.3
28 | Nc1ccc(Nc2ccccc2)cc1 [N-Phenyl-1,4-benzenediamine] (200 µM) | 44.2 ± 39
29 | Nc1cc(Cl)c(O)c(Cl)c1 [4-Amino-2,6-dichlorophenol] (100 µM) | -14.4 ± 29
30 | c1ccc(-c2ccccn2)nc1 [2,2'-Dipyridyl] (200 µM) | 0.3 ± 28

From the supplement of paper PMC10933113
